We go through 20 molecules from PubChem BioAssay.

Test [1] is described as follows: LFS_MB_P medulloblastoma growth inhibition, cell-based, chromothripsis tumors, cisplatin or BGB combos (AID 1671449; in the data active = inhibition above about 80%;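 also: cells exposed for 96 hours; 0% = vehicle DMSO and 100% = killing by high DMSO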). As to conditions: LFS_MB_P medulloblastoma cells.
Test [2] in a line: HDN33 neuroblastoma growth inhibition, cell-based, chromothripsis tumors, cisplatin or BGB combos (AID 1671450; in the data active = inhibition above about 80%;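 also: cells exposed to compound for four days; 0% = vehicle DMSO and 100% = cell killing by high DMSO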). The note with it: HDN33 neuroblastoma cells, stronger effect = higher value.
The nature of test [3]: LFS_MB_1R medulloblastoma cell growth inhibition, synergistic combos for chromothripsis tumors, cisplatin or BGB combos (AID 1671452; in the data active = inhibition above about 80%;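 also: cells exposed for 96 hours before readout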). The note with it: LFS_MB_1R medulloblastoma cells, stronger effect = higher value.
The nature of test [4]: HTB85 osteosarcoma cell growth inhibition, synergistic combos for chromothripsis tumors, BGB or cisplatin IC20 combos (AID 1671453; in the data active = inhibition above about 80%;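 also: cells exposed for 96 hours before readout; 0% = vehicle DMSO and 100% = high DMSO killing control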). As to conditions: HTB85 osteosarcoma cells, drug combinations, stronger effect = higher value.
Test [5] in a line: MDA-MB-436 breast carcinoma cell growth inhibition, synergistic combos for chromothripsis tumors, BGB or cisplatin combos (AID 1671458; call rule not given here;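 also: cells exposed for 96 hours; 0% = vehicle DMSO and 100% = killing by high DMSO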). The note with it: MDA-MB-436 breast carcinoma growth inhibition, drug combinations, stronger effect = higher value.
Test [6] can be described thus: growth inhibition of BT084 medulloblastoma cells, cell-based, ICGC_MB145, cisplatin and BGB IC40 combos (AID 1671461; in the data active = inhibition above about 80%;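 also: cells exposed to drugs for 96 hours; 0% = vehicle DMSO and 100% = high DMSO full killing control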). As to conditions: drug combinations, stronger effect = higher value.
Test [7] can be described thus: growth inhibition of RCMB18 medulloblastoma cells, cell-based, cisplatin and BGB IC40 combos (AID 1671462; in the data active = inhibition above about 80%;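 also: cells exposed to compound for four days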). As to conditions: stronger effect = higher value.
Test [8] is described as follows: growth inhibition of CRL1545 osteosarcoma cells, cell-based, cisplatin and BGB IC20 combos (AID 1671464; in the data active = inhibition above about 80%;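 also: cells exposed to compound for 96 hours before readout; 0% = vehicle DMSO and 100% = high DMSO killing control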). As to conditions: stronger effect = higher value.
Test [9] can be described thus: growth inhibition of DIPG glioma cells, dose response, cell-based, SU-DIPG-XIII, MIPE4.0, CellTiter-Glo, qHTS (AID 1347061; cut-off not given, nearly all actives have AC50 up to about 37 µM;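 also: cells exposed to compound for 48 hours before readout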). The note with it: SU-DIPG-XIII viability, CellTiter-Glo ATP luminescence. Background: In ATP-based viability assays light output follows the ATP content of the culture.
The nature of test [10]: growth inhibition of DIPG glioma cells, dose response, cell-based, SU-DIPG-IV, MIPE4.0, CellTiter-Glo, qHTS (AID 1347063; cut-off not given, nearly all actives have AC50 up to about 30 µM;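 also: compound exposure lasted 48 hours before the viability readout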). The note with it: SU-DIPG-IV viability, CellTiter-Glo ATP luminescence.
Test [11] is described as follows: SU-DIPG-VI glioma cell viability, MIPE4.0 library, CellTiter-Glo luminescence, qHTS (AID 1347066; cut-off not given, nearly all actives have AC50 up to about 30 µM;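 also: cells exposed to compound for 48 hours before readout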). The note with it: CellTiter-Glo ATP luminescence.
For test [12], the system named is Hepatitis C virus NS3 helicase. The experiment in a line: HCV NS3 helicase inhibitors, primary screen, biochemical, fluorescence polarization, LOPAC1280 library (AID 687035; in the data active = inhibition above about 37%). The note with it: Purified HCV NS3 helicase, Cy5-dT15 ssDNA binding fluorescence polarization; stronger effect = higher value; concentration not given here. (In general: Polarisation of emitted light reports the rotation of a fluorescent probe.)

Test [13] is described as follows: Cy5 fluorescence quenching or enhancement artefacts, artefact control for HCV NS3 helicase inhibitor project, biochemical, LOPAC1280 (AID 687037; call rule not given here). As to conditions: Cy5-DNA-NS3h complex fluorescence interference counterscreen. (A counterscreen serves to expose hits that act by an unwanted route or on another target.)
A short description of test [14]: phospholipid biosynthesis inhibitors in animal cells, primary screen, cell-based, LOPAC library, screen 4 (AID 1347384; call rule not given here). As to conditions: phospholipid biosynthesis inhibition screen, at 10 µM.
Test [15] is described as follows: rescue of polyQ-huntingtin neuronal dysfunction in worms, whole organism, C. elegans mechanosensory neurons, N-terminal huntingtin (AID 1599). The note with it: touch response, stronger effect = higher value.
Test [16] in a line: suppressors of polyglutamine aggregation in yeast, 75Q-TubH (AID 1616). As to conditions: S. cerevisiae 75Q-TubH polyglutamine aggregation suppression; stronger effect = higher value.
Another test relates to F380Y/beta1. The experiment in a line: modulators of BK channel variants, profiling panel, selectivity assay, cell-based, U2OS BacMam, thallium flux, beta subunits (AID 1259406).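 Also: initial slope of Thallos dye fluorescence rise after thallium is added; log ratio against the mean of 0.3% DMSO vehicle wells on the same plate.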 As to conditions: at 30 µM.
Another test deals with F380Y/beta4. The test is described as above. The note with it: at 30 µM.
For the next test, the system named is R275C/beta4. The description is as above. As to conditions: at 30 µM.
For the next test, the system named is R275C/Slo1WT/beta2. Described as above. The note with it: at 30 µM.
[17] abbreviates: measured here: combination with BGB IC40, at 0.05 µM.
The mark [18] stands for this setting: measured here: with BGB IC20 combination, at 0.5 µM.
The mark [19] stands for this setting: measured here: with cisplatin IC20 combination, at 0.5 µM.
[20] abbreviates: measured here: combination with cisplatin, at 0.5 µM.

The term inhibition denotes the relative decrease from the control value, in per cent. One may read the AC50 as the concentration giving half of the maximal activity seen.

Each structure is given as a SMILES string. Records with an inconclusive call do not appear. For some of these results: Entries with a potency or affinity are not part of this list. Active and inactive are the calls of the source.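 The calls were made as follows, unless noted: active = thallium flux through the channel raised or lowered by more than 3 SD from vehicle-only wells, actives on both sides; inactive = the rest.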

Regarding `Cn1c(CCCC(=O)O)nc2cc(N(CCCl)CCCl)ccc21`, the inhibition in test [1] (at 0.5 µM, stronger effect = higher value) was -19.5% (inactive); in test [1] (measured here: combination with BGB IC20, at 0.005 µM), -18.2%; in test [1] (measured here: combination with BGB IC40, at 0.005 µM), -30.6%; in test [1] (setting [17]), -11.9%; in test [1] (measured here: combination with cisplatin, at 0.5 µM, stronger effect = higher value) it was -29.9%; in test [1] (measured here: combination with cisplatin, at 5 µM, stronger effect = higher value), -14.2%. Further, the inhibition is -27.8% in test [2] (BGB combo, at 5 µM); -43.6% (inactive) in [2] (at 0.5 µM); -18.8% in test [2] (cisplatin combo, at 5 µM); -46.1% in test [2] (setting [18]); -39.8% in test [2] (setting [19]); -57.4% in test [2] (single agent, at 5 µM). For the same molecule, the inhibition is -36.7% (inactive) in test [3] (at 0.5 µM); -23.8% in test [3] (setting [17]); -14.3% in [3] (setting [20]); -23.5% in test [3] (measured here: combination with cisplatin, at 5 µM); -34.4% (inactive) in [4] (at 0.5 µM); -54.6% in test [4] (measured here: with BGB IC20, at 0.5 µM). The inhibition in test [4] (measured here: with BGB IC20, at 5 µM) is -12.9%; in test [4] (measured here: with cisplatin IC20, at 0.5 µM) it was -48.5%; in test [4] (measured here: with cisplatin IC20, at 5 µM), -38%; in [4] (single agent, at 5 µM), -20%; in test [5] (at 0.5 µM) it was -25.9% (inactive); in [5] (measured here: BGB combination, at 0.5 µM) it was -33%. In addition, the inhibition in [5] (measured here: BGB combination, at 5 µM) is -23.4%; in test [5] (measured here: cisplatin combination, at 0.5 µM), -31%; in test [5] (measured here: cisplatin combination, at 5 µM) it was -8.45%; in test [6] (at 0.5 µM), -12.4% (inactive); in [6] (cisplatin combination, at 0.5 µM) it was -15.3%; in [6] (cisplatin combination, at 5 µM) it was -29.8%. Moreover, the inhibition in test [6] (measured here: BGB IC40 combination 0.05 uM, at 0.05 µM) is -6.48%; in test [6] (single agent, at 5 µM) it was -11.8%; in [7] (at 0.5 µM), -2.17% (inactive); in [7] (cisplatin combo, at 5 µM), -2.69%; in test [7] (measured here: BGB IC40 combination, at 0.05 µM) it was 14.5%; in [7] (setting [20]) it was 15.5%. Further, the inhibition in test [7] (single agent, at 5 µM) was -39.8%; in [8] (at 0.5 µM) it was -50.3% (inactive); in [8] (setting [18]), -68.1%; in test [8] (setting [19]), -41.4%; in test [8] (single agent, at 0.05 µM), 2.56%; in test [8] (single agent, at 5 µM) it was -15.4%.

As to `CN(C)CCc1ccc(O)cc1`, the molecule was called inactive in [9], in test [10] and in [11].

For the molecule `COc1ccc2c(c1OC)CN1CCc3cc4c(cc3C1C2)OCO4` (configuration not stated), the molecule was classed as inactive in test [9] and in test [11]. Moreover, the AC50 in [10] was 16.6 µM (active).

Regarding `CN1C[C@H](CNC(=O)OCc2ccccc2)C[C@@H]2c3cccc4c3c(cn4C)C[C@H]21`, the inhibition in test [12] was -2% (inactive). The fluorescence ratio (interference) in [13] is 1 (inactive). For the same molecule, the outcome in [14] was inactive.

In [15], `CN(C)C(=S)SSC(=S)N(C)C` registered a rescue above control of 2.19. For the same molecule, the aggregation suppression score in test [16] was found to be 0.0152.

With `COc1ccc2c(c1OC)C(=O)O[C@H]2[C@@H]1c2cc3c(cc2CCN1C)OCO3`, the inhibition in test [12] was -3% (inactive). Also, in test [13], the fluorescence ratio (interference) is 1 (inactive). Further, in test [14], the molecule was classed as inactive.

For the molecule `O=C1CC[C@@]2(O)[C@H]3Cc4ccc(O)c5c4[C@@]2(CCN3CC2CC2)[C@H]1O5`, the outcome in [9], in test [10] and in test [11] was inactive. Besides, the log fold change Tl+ flux with F380Y/beta1 is -0.0461 (inactive); with F380Y/beta4, -0.0353 (inactive); in the test with R275C/beta4, -0.0587 (inactive); in the test with R275C/Slo1WT/beta2 it was 0.0463 (inactive).

For the molecule `FC(F)(F)c1cccc(N2CCNCC2)c1`, in [15], the rescue above control turned out to be 0. Moreover, the aggregation suppression score in test [16] is 1.16.

In test [15], `O=c1ccc2cc(O[C@@H]3O[C@H](CO)[C@@H](O)[C@H](O)[C@H]3O)c(O)cc2o1` came in with a rescue above control of -7.81. In test [16], this molecule had an aggregation suppression score of 1.

With `Clc1ccc(COC(Cn2ccnc2)c2ccc(Cl)cc2Cl)c(Cl)c1` (configuration not stated), the rescue above control in test [15] was 0. The molecule also displayed an aggregation suppression score in [16] of 0.00246. Further, the log fold change Tl+ flux in the test on F380Y/beta1 was -0.101 (inactive); in the test with F380Y/beta4, -0.445 (active); with R275C/beta4, 0.0768 (inactive); in the test with R275C/Slo1WT/beta2, 0.0237 (inactive).

With `Cc1nccc2c1[nH]c1ccccc12`, the inhibition in [12] was -1% (inactive). In addition, the fluorescence ratio (interference) in test [13] is 1 (inactive). Also, the result in test [14] was inactive.

As to `COc1ccc2[nH]cc(CCN)c2c1`, the inhibition in [12] was -2% (inactive). The fluorescence ratio (interference) in test [13] is 1 (inactive). Also, in test [14], the call was inactive. For the same molecule, the log fold change Tl+ flux in the test with F380Y/beta1 was 0.0119 (inactive); in the test on F380Y/beta4, -0.0167 (inactive); with R275C/beta4 it was 0.0135 (inactive); in the test on R275C/Slo1WT/beta2, 0.00615 (inactive).

In the case of `c1ccc2c3c([nH]c2c1)CNCC3`, the log fold change Tl+ flux was -0.00595 (inactive) in the test on F380Y/beta1, -0.0163 (inactive) with F380Y/beta4, -0.016 (inactive) in the test on R275C/beta4 and -0.0345 (inactive) in the test on R275C/Slo1WT/beta2.

`C=CCN1CC[C@]23c4c5ccc(O)c4O[C@H]2C(=O)CC[C@@]3(O)[C@H]1C5`: the log fold change Tl+ flux with F380Y/beta1 is 0.0814 (inactive); in the test with F380Y/beta4, 0.0525 (inactive); with R275C/beta4, 0.00421 (inactive); in the test on R275C/Slo1WT/beta2 it was 0.0157 (inactive).

With `C=C[C@H]1CN2CC[C@H]1C[C@H]2[C@H](O)c1ccnc2ccccc12`, in test [15], the rescue above control is 0.34. Besides, in [16], the aggregation suppression score turned out to be 1.28.

In test [16], `O=c1c2ccccc2[se]n1-c1ccccc1` came in with an aggregation suppression score of 0.00636. Also, the inhibition in test [12] was -2% (inactive). In addition, in test [13], the fluorescence ratio (interference) was 1 (inactive).

With `NC(=O)CS(=O)C(c1ccccc1)c1ccccc1` (configuration not stated), the log fold change Tl+ flux in the test with F380Y/beta1 is 0.0487 (inactive); in the test with F380Y/beta4 it was 0.00509 (inactive); in the test on R275C/beta4 it was 0.0208 (inactive); with R275C/Slo1WT/beta2, 0.0297 (inactive).

In test [15], `CC[C@@H](CO)NC(=O)[C@@H]1C=C2c3cccc4[nH]cc(c34)C[C@H]2N(C)C1` came in with a rescue above control of 4.84. The molecule also displayed an aggregation suppression score in test [16] of 1.32. For the same molecule, the inhibition in [12] was -5% (inactive). Moreover, in test [13], the fluorescence ratio (interference) is 1 (inactive). The molecule was classed as inactive in test [14].

On to `COc1cc2c(cc1OC)[C@@]13CCN4CC5=CCO[C@H]6CC(=O)N2[C@H]1[C@H]6[C@H]5C[C@H]43`, for which the log fold change Tl+ flux in the test with F380Y/beta1 is -0.0206 (inactive); with F380Y/beta4, 0.0166 (inactive); in the test with R275C/beta4, -0.00487 (inactive); in the test on R275C/Slo1WT/beta2, -0.0314 (inactive).

With `CC(C)CC(N(C)C)C1(c2ccc(Cl)cc2)CCC1` (configuration not stated), the AC50 in [9] was 23.5 µM (active). The result in [10] and in test [11] was inactive.
